# According to the supplement of paper PMC3545927:
# Some of the results follow. No count for the full screen is at hand.
# Molecular target: furin, P09958
# Assay: furin cleavage Z-score vs untreated control; higher = more cleavage, active = 3.5 or more, inactive = 1 or less, 8 variable residues between constant flanks
# In short: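 Furin-free reactions served as the baseline for the cleavage Z-score, which is the log read count lowess-adjusted and scaled by median absolute deviation. Counts came from released DNA, adapter-tagged by PCR and sequenced. Purified furin had cut 8-mer peptides fused to a cDNA oligonucleotide on magnetic beads during 7.5, 15 or 30 min at 1:10 enzyme:substrate.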
# 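Also: purified furin at 1:10 enzyme:substrate in 50 mM HEPES pH 7.5.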
# Chain of furin, P09958 (P09958 whole entry): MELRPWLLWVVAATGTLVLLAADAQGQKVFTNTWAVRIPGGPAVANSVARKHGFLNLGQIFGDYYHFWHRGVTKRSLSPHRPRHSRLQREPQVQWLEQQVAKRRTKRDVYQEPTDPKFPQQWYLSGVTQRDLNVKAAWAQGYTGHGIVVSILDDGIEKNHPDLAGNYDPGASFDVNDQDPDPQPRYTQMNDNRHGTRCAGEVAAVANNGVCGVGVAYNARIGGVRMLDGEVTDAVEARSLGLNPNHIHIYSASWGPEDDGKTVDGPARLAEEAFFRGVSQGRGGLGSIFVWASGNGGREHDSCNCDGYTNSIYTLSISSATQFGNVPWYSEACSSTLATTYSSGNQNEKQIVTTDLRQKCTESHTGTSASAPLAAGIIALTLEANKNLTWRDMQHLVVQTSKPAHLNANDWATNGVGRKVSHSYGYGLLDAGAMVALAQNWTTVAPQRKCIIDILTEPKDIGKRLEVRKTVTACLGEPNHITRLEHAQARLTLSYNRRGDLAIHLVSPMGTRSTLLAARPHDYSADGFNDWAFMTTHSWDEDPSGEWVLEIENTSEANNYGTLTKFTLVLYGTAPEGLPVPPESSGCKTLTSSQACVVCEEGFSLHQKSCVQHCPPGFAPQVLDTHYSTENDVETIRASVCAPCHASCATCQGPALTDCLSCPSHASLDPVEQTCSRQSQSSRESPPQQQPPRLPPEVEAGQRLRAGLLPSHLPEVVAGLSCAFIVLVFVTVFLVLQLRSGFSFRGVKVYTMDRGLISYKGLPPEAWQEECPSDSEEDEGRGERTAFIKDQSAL
Sequence,furin cleavage Z-score (7.5 min),furin cleavage Z-score (15 min),furin cleavage Z-score (30 min)
CAANRRMKRIAGNASASA [FS-750],7.06 (active),9.01 (active),7.77 (active)
CAVPRRSKRIAGNASASA [FS-513],6.01 (active),7.79 (active),6.97 (active)
CAFPMRSKKIAGNASASA [FS-771],-1.66 (inactive),0.142 (inactive),-0.16 (inactive)
CADDERSKRIAGNASASA [FS-221],0.272 (inactive),0.273 (inactive),-0.987 (inactive)
CALVVRGPPGAGNASASA [FS-1846],-0.565 (inactive),-0.565 (inactive),-0.843 (inactive)
CASLERLRRGAGNASASA [FS-296],0.592 (inactive),0.0398 (inactive),0.764 (inactive)
CAHHHRHHRAAGNASASA [FS-1336],2.38,2.68,3.58 (active)
CAHHHRHRRAAGNASASA [FS-1006],9.03 (active),6.62 (active),5.92 (active)
CALRAWRHRAAGNASASA [HC1619],2.05,0.378 (inactive),0.854 (inactive)
CASHHRHRRGAGNASASA [FS-1410],9.65 (active),10.8 (active),9.31 (active)
CAMKECSQHLAGNASASA [HC1694],-0.048 (inactive),-0.457 (inactive),-0.785 (inactive)
CATTPCSNSWAGNASASA [HC1901],0.617 (inactive),0.249 (inactive),1.55
CARQKREWVKAGNASASA [FS-2753],3.59 (active),6.92 (active),8.88 (active)
CARQKREWIKAGNASASA [FS-2752],4.32 (active),5.62 (active),9.03 (active)
CAEKKRKFIKAGNASASA [FS-2119],-0.691 (inactive),-0.493 (inactive),-0.629 (inactive)
CAMEECWQHLAGNASASA [HC27],1.1,1.46,0.479 (inactive)
CAYSPGEINRAGNASASA [HC1609],-1.45 (inactive),1.01,-0.452 (inactive)
CAEVDCHRPSAGNASASA [HC2351],0.842 (inactive),0.436 (inactive),0.244 (inactive)
CAQGSRSLTPAGNASASA [HC718],0.532 (inactive),-0.507 (inactive),0.396 (inactive)
CARPSRSGGRAGNASASA [FS-2287],-1.07 (inactive),-0.551 (inactive),-0.606 (inactive)
CARATRKTSEAGNASASA [HC184],-0.121 (inactive),-1.01 (inactive),-1.25 (inactive)
CARISRSLHQAGNASASA [FS-3190],6.79 (active),8.81 (active),8.11 (active)
CARISRSISEAGNASASA [FS-2033],7.46 (active),8.18 (active),7.34 (active)
CARPSRSISLAGNASASA [FS-3027],3.14,4.81 (active),5.36 (active)
CATGLIHLHQAGNASASA [HC504],0.174 (inactive),0.0378 (inactive),-0.549 (inactive)
CARKKKSISLAGNASASA [FS-1855],0.218 (inactive),1.42,3.47
CADQLEQALDAGNASASA [HC1589],-1.05 (inactive),-1.96 (inactive),-1.11 (inactive)
CATHVTGGSAAGNASASA [HC353],-0.463 (inactive),-0.337 (inactive),-2.02 (inactive)
